This is a sample that favours compounds with a hit; in the whole collection about 0.4% have one here.
FMDV FLuc – antivirals against foot and mouth disease virus; AID 1745856; FMDV antiviral cell assay, firefly luciferase signal; 120,000 tested, 0.23% active; Potency, µM (top dose mostly 57.5 µM), inactives show top-dose activity change, negative = inhibition, most hits filed as inhibitors; also: nearly all actives have a fitted effect of over 60% in size
FMDV Renilla – FMDV antiviral activity by Renilla signal; FMDV replicon cells, Renilla luciferase signal; Potency, µM (series often up to 57.5 µM), for the others: at the highest dose activity change, negative = inhibition, most hits filed as inhibitors; 120,000 tested, 0.32% active; also: nearly all actives have a fitted effect of over 55% in size
* marks the source's active call; other numbers are inactive results; ? = inconclusive; [ ] = another dose, or the depositor's remark. Calls follow the shape of the full dose curve. % is scaled to controls: 0 for no effect and ±100 for the full control effect; potency is read from the fitted curve at half-maximal effect.

SMILES | FMDV FLuc | FMDV Renilla
O=C(Nc1ccncc1)c1cccc(OCc2ccc(F)cc2)c1 | ? | 6.31µM*
COc1ccc(-c2cc(C(=O)NCc3ccc(F)cc3)c3ccccc3n2)c(OC)c1 | -1.4% | 24.4%
O=C(CCC(=O)OCC(=O)c1ccc([N+](=O)[O-])cc1)Nc1cc(C(F)(F)F)ccc1Cl | 5.9% | 1.4%
CCOc1ccccc1NC(=O)c1ncoc1-c1ccc(C)o1 | 31.4% | 11.6%
Cc1ccccc1NC(=O)Cn1nnc(C(=O)NCc2cccs2)c1N | 99.9% | 56.0%
COc1cc(CN2CCc3nc(N4CCN(c5ncccn5)CC4)ncc3C2)cc(OC)c1OC | ? | 7.08µM*
N#Cc1ccc(C(=O)C(C#N)C(=O)Nc2cccc3ccccc23)cc1 (stereo not drawn) | 0.0% | 10.9%
CCCCN(C)C(=O)C1CCN(S(=O)(=O)c2c(C)noc2/C=C/c2ccccc2F)CC1 | -5.6% | 7.5%
Cc1cc(C)cc(C(=O)NCCc2csc(-c3ccc(C(F)(F)F)cc3)n2)c1 | -14.7% | 1.8%
CN1CCN(c2ccc(NC(=O)c3cnc4ccccc4n3)cc2)CC1 | 128.2% | -11.1%
Cc1cccc(COc2ccc(CNC(=O)c3nccnc3N)cc2)c1 | ? | 14.1µM*
CCOc1ccc2c(=O)c(-c3ccc(OC)c(OC)c3)c(C)oc2c1 | -19.9% | -28.6%
CCc1ccc(C(=O)Nc2ccc3oc(C)nc3c2)cc1 | -18.5% | 10µM*
Cc1ccc(NC(=O)CN2C(=O)C3(SCC(=O)N3c3cccc(Cl)c3)c3ccccc32)cc1C (stereo not drawn) | ? | 12.6µM*
CCC(Oc1ccc(F)cc1)C(=O)Nc1cc(-c2ccc(C)cc2)no1 (stereo not drawn) | -2.0% | -3.9%
CCN1CCc2nc3sc(C(=O)Nc4cccc(Cl)c4C)c(N)c3cc2C1 | 12.6µM* | 7.08µM*
O=C(O)/C=C/c1ccc(-c2ccc(Br)cc2Cl)o1 | 0.0% | 11.5%
COc1ccc(-c2cc(C(F)(F)F)nc(S(=O)(=O)CCCC(=O)Nc3ccccc3C(F)(F)F)n2)cc1OC | -15.1% | -9.3%
Cc1occc1-c1nnc(SCC(=O)NC(C)c2ccc3c(c2)OCCO3)n1-c1ccccc1 (stereo not drawn) | -5.6% | -0.2%
O=C(CSc1nnnn1C1CC1)N1CCCC1c1ccc2c(c1)OCCO2 (stereo not drawn) | 4.3% | -5.0%
Cc1cc(C)c(NC(=O)Cn2nnc(C(=O)NCc3cccs3)c2N)c(C)c1 | 35.5µM* | -3.3%
COc1ccccc1CNC(=O)CN1C(=O)CCCc2ccccc21 | -3.9% | -3.3%
N#CC1=C(SCc2ccc(Cl)cc2)NC(=O)C(C#N)C12CCCC2 (stereo not drawn) | ? | 10µM*
Cc1ccc(-c2cc(C(=O)NCCN(C)C)c3ccccc3n2)cc1C | 11.4% | -11.3%
Cc1c(Cl)cccc1NC(=O)Cn1cc(C#N)c2ccccc21 | -4.5% | -0.7%
SMILES | FMDV FLuc | FMDV Renilla
Fc1cccc(CSc2c[nH]c3ccccc23)c1 | 0.0% | 3.6%
O=[N+]([O-])c1cc(S(=O)(=O)Nc2ccc(Cl)cc2)ccc1N/N=C/c1ccccc1Cl | ? | 73.5%
Cc1ccc(OCC(=O)Nc2nnc(SCc3cc(=O)c4ccccc4[nH]3)s2)cc1 | -1.2% | -8.5%
COc1cccc(CNC(=O)CN2C(=O)C(C)=C(c3ccc(C)c(C)c3)S2(=O)=O)c1 | 2.9% | 5.0%
N#CCOc1ccc2ccccc2c1 | 12.6µM* | 1.4%
CCOc1ccccc1OCc1nn2c(C3COc4ccccc4O3)nnc2s1 (stereo not drawn) | 8.1% | 5.3%
Cc1nc(N2CCC(C(=O)Nc3cccc(Br)c3)CC2)c2c(C)c(C)oc2n1 | 17.8µM* | ?
CCOc1ccc(-c2cc(C(=O)O)c3ccccc3n2)cc1 | 56.3% | ?
CCC1CN(C(=O)N2CCC(C(=O)Nc3cc(C)ccc3C)CC2)c2ccccc2O1 (stereo not drawn) | -0.1% | 18.7%
CCS(=O)(=O)c1ccccc1C(=O)N1CCN(c2nc3ccccc3s2)CC1 | 11.2µM* | -3.6%
CCOc1cc(/C=C/c2ncc(C(=O)O)s2)cc(Br)c1OC | 18.4% | 8.9%
CC1(C)CC(=O)C2=C(C1)Nc1[nH]n(-c3ccccc3)c(=O)c1C2c1ccc(F)cc1 (stereo not drawn) | 43.2% | 156.1%
CCOC(=O)c1ccc(NCc2ccnc(N3CCOCC3)c2)nc1 | ? | 28.2µM*
Cc1cc(C(=O)Cn2c(Cl)nc3c2c(=O)n(C)c(=O)n3C)c(C)n1CC(F)(F)F | 22.4µM* | 15.8µM*
Cc1ccc(C(=O)NCc2ccc(N3CCCC3)nc2)cc1F | 11.6% | -3.6%
COC(=O)NNC(=S)NC(=O)c1ccccc1 | 0.0% | -3.4%
CN1CCN(c2ccc(C#N)cc2)CC1 | 2.82µM* | 13.0%[1.06 µM]
Cc1ccc(Nc2nc(CN3CCN(S(=O)(=O)c4cc(C)ccc4C)CC3)cs2)cc1 | ? | 8.91µM*
Fc1cccc(-c2nc(COc3ccccc3F)co2)c1 | 159.7% | 10.0%
CCc1ccc(-c2nnn(CC(=O)N3CCCC3c3ccc4c(c3)OCCO4)n2)cc1 (stereo not drawn) | -12.2% | -16.2%
